DT40 TDP1 no CPT: qHTS for Inhibitors of human tyrosyl-DNA phosphodiesterase 1 (TDP1): qHTS in cells in absence of CPT; DT40 Tdp1-/- hTDP1 cells, no CPT, ATP luminescence, 48 h; Potency, µM (highest dose often 46.2 µM), without a hit: top-dose activity change, negative = growth inhibition, most hits filed as inhibitors; actives 15% (n = 420,000); AID 686978, 2013; also: potency is read from the fitted curve at half-maximal effect; % is scaled to controls: 0 for no effect and ±100 for the full control effect; nearly all actives have a fitted effect of over 55% in size
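Camptothecin absent (DMSO only). Human TDP1-complemented DT40 knockout cells, 400 cells/well, 37 °C for minimum 48 hr; ATP measured via CellTiter-Glo, 30 min dark incubation, luminescence.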
IL-1B inflam inh: qHTS for Inhibitors of Inflammasome Signaling: IL-1-beta AlphaLISA Primary Screen | activity change, % at 57.5 µM | THP-1 LPS/ATP IL-1B secretion, AlphaLISA, 16 h; stronger effect = lower value | actives 4.7% (n = 360,000); in the data active = activity change below about -50%; inconclusive = mostly about -30% to -49%; also: % is scaled to controls: 0 for no effect and ±100 for the full control effect
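THP-1 cells pretreated 1 hr with compounds (up to 57.5 uM final), then stimulated with LPS (250 ng/mL final) plus ATP (1.25 mM final); secreted IL-1B measured by AlphaLISA after 16 hr, decreased signal indicating inhibition.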
HepG2 tox: qHTS for Inhibitors of TGF-b: Cytotox Counterscreen; HepG2 CAGA-GFP viability, ATP luminescence, 18 h; Potency, µM (top dose mostly 46.1 µM), without a hit: at the top dose activity change, negative = cytotoxicity, most hits filed as cytotoxic; actives 0.76% (n = 410,000); also: potency is read from the fitted curve at half-maximal effect
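HepG2 CAGA-GFP cells (1000/well, DMEM with 1% FBS) received compound, then TGF-beta at 500 pg/mL final, and were incubated 18 hours at 37 degrees C. Viability was read by CellTiter-Glo luminescence. Media-only wells were set as complete cell-killing and DMSO as no toxicity.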
TGFb inhibitor: qHTS for Inhibitors of TGF-b; HepG2 CAGA-GFP TGF-b/SMAD3 reporter, GFP fluorescence, 18 h; TGF-beta stimulated, 500 pg/mL final; Potency, µM (series often up to 46.1 µM), without a hit: at the top dose activity, negative = inhibition, most hits filed as inhibitors; actives 1.2% (n = 410,000); AID 588855, 2011; also: potency is read from the fitted curve at half-maximal effect; % is scaled to controls: 0 for no effect and ±100 for the full control effect; nearly all actives have a fitted effect of over 65% in size
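Per well, imaged GFP fluorescence of HEPG2 CAGA-GFP cells gives the signal; cells get compound, then TGF-beta (500 pg/mL final), 18 h at 37 degrees C; %Activity versus -TGF-beta and +DMSO controls.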
DT40 TDP1 CPT: qHTS for Inhibitors of human tyrosyl-DNA phosphodiesterase 1 (TDP1): qHTS in cells in presence of CPT; chicken DT40 Tdp1-/-;hTDP1 cells + 20 nM CPT, ATP luminescence, 48 h; Potency, µM (titrated, usually from 46.2 µM), without a hit: top-dose activity change, negative = growth inhibition, most hits filed as inhibitors; actives 12% (n = 420,000); AID 686979, 2013; also: potency is read from the fitted curve at half-maximal effect; % is scaled to controls: 0 for no effect and ±100 for the full control effect; nearly all actives have a fitted effect of over 55% in size
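Chicken DT40 Tdp1-/- cells stably complemented with human TDP1 were seeded at 400 cells/well in medium containing 20 nM camptothecin, exposed to pin-transferred compounds, and grown at 37 °C for at least 48 hr. Viability was read as ATP luminescence.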
S-ASM inh: Inhibitors of Secretory Acid Sphingomyelinase (S-ASM): qHTS; placental ASM, HMU-PC fluorogenic substrate, 60 min; Sphingomyelin phosphodiesterase (Homo sapiens), P17405; actives 0.006% (n = 340,000); AID 504937, 2011; Potency, µM (titrated, usually from 57.5 µM), for inactives: at the highest dose activity change, negative = inhibition, most hits filed as inhibitors; also: potency is read from the fitted curve at half-maximal effect
Target sequence (P17405 47-631 limits assumed): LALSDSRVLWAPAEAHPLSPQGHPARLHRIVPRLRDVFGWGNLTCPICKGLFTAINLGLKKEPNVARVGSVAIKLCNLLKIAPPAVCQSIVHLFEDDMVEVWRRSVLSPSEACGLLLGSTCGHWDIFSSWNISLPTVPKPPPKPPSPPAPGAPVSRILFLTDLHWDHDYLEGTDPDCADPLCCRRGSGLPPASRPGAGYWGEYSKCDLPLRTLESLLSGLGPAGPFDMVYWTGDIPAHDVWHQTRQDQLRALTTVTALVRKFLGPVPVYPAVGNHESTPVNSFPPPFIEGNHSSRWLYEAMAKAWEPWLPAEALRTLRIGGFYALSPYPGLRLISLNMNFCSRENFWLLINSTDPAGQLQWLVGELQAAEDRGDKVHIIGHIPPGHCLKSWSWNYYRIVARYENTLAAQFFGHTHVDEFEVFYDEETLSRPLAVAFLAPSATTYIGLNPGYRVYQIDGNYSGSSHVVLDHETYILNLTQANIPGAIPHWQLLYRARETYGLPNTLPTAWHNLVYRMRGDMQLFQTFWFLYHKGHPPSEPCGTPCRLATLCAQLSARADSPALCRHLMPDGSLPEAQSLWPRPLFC
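Human placenta-derived ASM preincubated with compound 10 min at room temperature, then reacted with 9 uM (final) fluorogenic HMU-PC substrate for 60 min at 37 C. Stop solution raises pH to 10; fluorescence read at Ex 386/Em 447 nm.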
Starred values were filed as active, the others as inactive; ? = inconclusive; nt = no result given; [ ] = remark or other dose. In the library only some 19% were active in any assay of this set; here they are far more common. Unless noted, calls follow the shape of the dose curve; as a rule, active = well fitted curve in the direction sought with a large enough effect; inconclusive = small, poorly fitted or top-dose-only effect, or another doubt; inactive = no such curve, though single readings can be large; an effect the other way counts as inactive or inconclusive.

SMILES	DT40 TDP1 no CPT	IL-1B inflam inh	HepG2 tox	TGFb inhibitor	DT40 TDP1 CPT	S-ASM inh
Cc1cc(C(=O)Nc2cccc(-c3nc(CNC(=O)c4ccc[n+]([O-])c4)c(C)o3)c2)c(C)o1	?	nt	nt	nt	-7.6%[9.04 µM]	nt
Cn1ncc([N+](=O)[O-])c1C(=O)Nc1ccc(-c2nc3ccccc3[nH]2)cc1	18.4µM*	-13.6	-19.7%	26.8%	?	-4.9%
Cc1ccc(S(=O)(=O)N2CCN(c3nc(-c4cncn4C)nc4ccccc34)CC2)cc1	?	nt	nt	nt	20µM*	nt
Cc1cc(OCC(=O)NCCCN2CCOCC2)c2c(C)cc(=O)oc2c1	15.4%	-3.1	-5.4%	-0.6%	10.7%	2.4%
COc1cccc(/C=C/C(=O)c2ccc3c(c2)OCCO3)c1OC	?	-99.3*	-55.1%	?	4.11µM*	16.3%
COc1ccc(Cc2nnc(N/N=C/c3ccc(O)cc3O)[nH]c2=O)cc1OC	5.8µM*	-53.4*	-4.7%	-18.9%	5.8µM*	-4.1%
COc1ccccc1CNc1nc(NCc2ccc(NC(C)=O)cc2)c2sccc2n1	-29.2%	-9.3	-78.4%	17.8µM*	?	nt
CCOC(=O)c1nc(Nc2ccccc2CC)c2ccccc2n1	18.4µM*	-2.3	-27.6%	-11.7%	?	-4.1%
N#CCSc1nnc(C2CCCCC2)n1Cc1ccccc1	-21.5%	-6.6	0.9%	-19.4%	10.3µM*	3.7%
O=C(NCCc1ccccc1)c1cc(-c2cccc(Cl)c2)on1	-4.9%	nt	-14.2%	2.7%	-14.2%	nt
CCOC(=O)C1=C(C)NC(C)=C(C(=O)OCCNC(=O)c2cccnc2)C1c1cccc([N+](=O)[O-])c1 (stereo unspecified)	?	-58.7*	3.4%	4.7%	23.1µM*	?
Cc1cc2c(cc1S(=O)(=O)N1CCN(c3cccc(C(F)(F)F)c3)CC1)OCC(=O)N2	?	53.7	-18.7%	-3.8%	18.4µM*	-9.5%
CN(C)c1oc(-c2ccccc2[N+](=O)[O-])nc1C#N	?	-15.7	-11.0%	-13.3%	?	8.3%
NC(=S)N/N=C/c1ccc(-c2ccccc2)o1	?	-23.6	-34.0%	?	?	20.9%
O=C(Nc1nnc(COc2ccc(Cl)cc2)s1)c1ccco1	?	?	49.9%	14.8%	29.1µM*	-3.4%
NC(=O)COc1ccc(S(=O)(=O)N2CCCC2)cc1	0.0%	6.2	-23.8%	-8.8%	2.5%	nt
COc1ccccc1-n1cnc2c(c1=O)c1nc3ccccc3nc1n2-c1ccc(C)cc1	?	-1.1	19.3%	7.7%	?	53.9%
O=C(Cn1cnc2c(OCc3ccccc3)ncnc21)NCc1ccc2[nH]ccc2c1	16.4µM*	6.8	-40.2%	-2.8%	?	-6.6%
c1cc(CN2CCCCC2)cc(OCCCNc2nc3ccccc3s2)c1	11.6µM*	-8.5	-61.3%	?	18.4µM*	11.6%
CC(C)c1ccc(NC(=S)N2CCCC(c3ccc(F)cc3)=N2)cc1	29.1µM*	-20.3	-12.7%	-1.4%	?	-10.2%
COc1ccccc1NC(=O)CSc1oc(-c2ccc(F)cc2)nc1S(=O)(=O)c1ccc(Br)cc1	13µM*	nt	1.2%	5.3%	20.6µM*	nt
COc1ccc(NC2=C(c3ccc(C(F)(F)F)cc3)C(=O)c3ccccc32)cc1	?	nt	10.0%	27.6%	?	nt
CC(=O)c1cccc(NC(=O)CSc2ccc(-c3cccnc3)nn2)c1	?	3.7	-2.3%	16.9%	-9.8%	-2.8%
COc1ccccc1N1CCN(c2cnccn2)CC1	-9.1%	-9.8	0.9%	-0.8%	-1.4%	-2.5%
O=C(O)c1ccc2c(=O)n3c(nc2c1)/C(=C/c1ccc(C(F)(F)F)cc1)CC3	2.0%	12.8	-7.1%	-14.4%	-19.7%	-0.8%
SMILES	DT40 TDP1 no CPT	IL-1B inflam inh	HepG2 tox	TGFb inhibitor	DT40 TDP1 CPT	S-ASM inh
N#CCOC(=O)C1CCN(S(=O)(=O)c2ccc3c(c2)OCCO3)CC1	1.6%	25.6	0.0%	?	3.8%	nt
O=C(Nc1ccc2ccccc2c1)c1ccccc1O	10.3µM*	-69.2*	-37.8%	?	13µM*	-0.8%
CC(=O)Nc1ccc(NC(=O)c2nc(S(=O)(=O)Cc3ccc(F)cc3)ncc2Cl)cc1	0.411µM*	nt	3.98µM*	2.82µM*	0.731µM*	nt
COc1ccccc1CNC(=O)Cc1c(C)c2c(cc(C)c3c(C)c(C)oc32)oc1=O	0.2%	nt	-23.7%	-16.4%	-3.6%	nt
Cc1ccc(CNC(=O)CSc2nc3c(sc4ccccc43)c(=O)n2CCCOC(C)C)cc1	?	nt	13.6%	12.5%	-8.0%	nt
Cc1ccc(NS(=O)(=O)c2cc(C(=O)Nc3cccnc3)ccc2C)cc1	?	0.0	8.4%	3.5%	0.4%	-7.3%
CCC(=O)N1CCCC(C(=O)c2ccc(-c3ccccc3)cc2)C1 (stereo unspecified)	?	-68.1*	-0.6%	-17.7%	?	-3.7%
COC(=O)c1ccc(NC2=CC(=O)CC(C)(C)C2)cc1	23.1µM*	?	-48.6%	0.0%	23.1µM*	2.9%
Cc1ccc(OCCSc2nc(-c3ccccc3C)nc3cc(=O)[nH]n23)cc1Cl	16.4µM*	nt	-100.5%	?	16.4µM*	nt
COc1ccc(N2CCN(C(=O)c3ccc4c(c3)N(Cc3ccc(F)cc3)C(=O)c3ccccc3S4=O)CC2)cc1 (stereo unspecified)	?	nt	-26.1%	?	?	nt
O=C(CNC(=O)C(c1ccccc1)c1ccccc1)OCC(=O)c1cccc2ccccc12	20µM*	nt	0.1%	20.4%	?	nt

Source: PubChem (National Center for Advancing Translational Sciences (NCATS))
